Compound activity: PubChem BioAssay, National Center for Advancing Translational Sciences (NCATS)
Rango dissoc inh: qHTS Assay for Inhibitors of RanGTP induced Rango (Ran-regulated importin-beta cargo) - Importin beta complex dissociation | Snurportin-1 (Homo sapiens) + GTP-binding nuclear protein Ran (Homo sapiens) + Importin … | Biochemical FRET Rango-importin beta, RanGTP-induced dissociation | Potency, µM (titrated, usually from 46.1 µM) | 0.071% of 340,000 active; also: nearly all actives have a fitted effect of over 45% in size
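Rango/importin beta premix (0.1/0.25 uM final), PBS + 1 mM DTT + 0.02% Tween-20 + 0.1% BSA; cpd 5 min RT; FRET pre-read; + RanGTP-RCC1 (0.6 uM Ran, 2 mM GTP, 0.2 uM RCC1); 45 min RT; FRET post-read, ex 430, em 486/530 nm.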
PTAP TSG101 blk: qHTS Assay for Iinhibitors of HIV-1 Budding by Blocking the Interaction of PTAP/TSG101; Tumor susceptibility gene 101 protein (Homo sapiens), Q99816; Fluorescence polarization, FITC-PTAP peptide / Tsg101 binding; Potency, µM (series often up to 115 µM), most hits filed as inhibitors; 340,000 tested, under 10 active; AID 493005, 2010; active = well fitted inhibition curve with a large enough effect in the main read-out, with a control signal flat, not every such curve was filed as active; inconclusive = small, poorly fitted or top-dose-only effect, or effect the other way, or a change in a side signal; inactive = no such curve, though single readings can be large or run the other way
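Steps: Tsg101 binding domain dispensed (10 uM final), compounds pinned in DMSO, FITC-labeled PTAP-motif peptide added (50 nM final); after 20 min binding at room temperature, polarization measured.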
MmCpn inh: Inhibitors of TCP-1 ring complex (TRiC) of Methanococcus maripaludis (MmCpn): qHTS; Potency, µM (top dose mostly 76.9 µM), usual class: inhibitors; purified Mm-Cpn ATPase, ADP Transcreener TR-FRET; 0.031% of 330,000 active; active = well fitted inhibition curve with a large enough effect; inconclusive = small, poorly fitted or top-dose-only effect; also: nearly all actives have a fitted effect of over 80% in size
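Inhibition of chaperonin ATP hydrolysis is measured as reduced ADP production, detected by competitive TR-FRET in which signal falls with ADP. Final enzyme 25 nM and ATP 10 uM, reacted 30 min at 37°C.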
D3 antag: qHTS of D3 Dopamine Receptor Antagonist: qHTS. 2.5% of 360,000 active. D3R cells, DiscoveRx beta-arrestin luminescence, antagonist mode; active compounds read low. max response, negative = inhibition, %; in the data active = max response below about -50%; inconclusive = no clear call, values can overlap the other calls
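Cells plated overnight at 1500 cells/well, then exposed to library compounds with dopamine controls for 90 minutes at 37 degrees C. DiscoveRx reagent added for 30–60 minutes at room temperature; luminescence read, quantitative HTS format.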
Rango-impB inh: qHTS Assay for Inhibitors of Rango (Ran-regulated importin-beta cargo) - Importin beta complex formation | Potency, µM (top dose mostly 92.2 µM) | Importin subunit beta-1 (Homo sapiens), Q14974 | 0.031% of 340,000 active | Rango CFP/YFP FRET sensor + importin beta, 45 min; also: nearly all actives have a fitted effect of over 15% in size
Target sequence (Q14974 whole entry, looked up): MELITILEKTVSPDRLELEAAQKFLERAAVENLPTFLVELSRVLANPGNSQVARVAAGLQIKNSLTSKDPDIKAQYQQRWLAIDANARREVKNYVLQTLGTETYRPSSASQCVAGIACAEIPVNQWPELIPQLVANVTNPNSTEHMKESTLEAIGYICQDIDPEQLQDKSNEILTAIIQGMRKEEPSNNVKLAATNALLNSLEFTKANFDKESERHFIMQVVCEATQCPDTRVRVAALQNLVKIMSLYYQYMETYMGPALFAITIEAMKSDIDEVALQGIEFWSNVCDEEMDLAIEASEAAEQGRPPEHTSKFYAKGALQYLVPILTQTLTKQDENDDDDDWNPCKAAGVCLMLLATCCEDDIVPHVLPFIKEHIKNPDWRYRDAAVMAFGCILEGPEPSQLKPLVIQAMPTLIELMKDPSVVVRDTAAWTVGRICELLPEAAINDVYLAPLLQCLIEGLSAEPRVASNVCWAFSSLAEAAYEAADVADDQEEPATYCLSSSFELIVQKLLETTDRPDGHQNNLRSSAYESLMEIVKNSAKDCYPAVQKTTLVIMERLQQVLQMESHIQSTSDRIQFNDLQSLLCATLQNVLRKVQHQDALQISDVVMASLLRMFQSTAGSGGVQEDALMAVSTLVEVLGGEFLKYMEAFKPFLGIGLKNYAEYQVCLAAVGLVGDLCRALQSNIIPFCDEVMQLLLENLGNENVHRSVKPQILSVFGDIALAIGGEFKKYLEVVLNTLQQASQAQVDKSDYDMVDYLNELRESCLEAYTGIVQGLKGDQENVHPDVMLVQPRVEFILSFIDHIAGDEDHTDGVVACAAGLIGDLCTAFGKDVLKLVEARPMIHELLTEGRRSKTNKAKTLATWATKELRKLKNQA
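FRET biosensor (snurportin 1 IBB flanked by EYFP and cerulean), 50 nM, with compound 5 min, then 0.125 microM importin beta in PBS, 1 mM DTT, 0.02% Tween-20, 0.1% BSA. CFP/YFP ratio read after 45 min at room temperature; pre-read flags interference.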
DRD3 agonist: qHTS of D3 Dopamine Receptor Agonist: qHTS. D3R DiscoveRx beta-arrestin cells, luminescence, 90 min. max activation, %. 0.58% of 410,000 active. AID 652048, 2013; in the data active = max activation above about 30%
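Cells at 1500/well, incubated overnight, then treated with pinned compounds (dopamine as control) for 90 min at 37 degrees C. DiscoveRx reagent added for 30 - 60 minutes at room temperature; luminescence read.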
Hits are given with their value; i = inactive; ? = inconclusive; nt = not tested or not shown. A selection: hits, their analogues and other compounds. The true share with any hit is near 2.9%. Unless noted, calls follow the shape of the full dose curve.

SMILES	Rango dissoc inh	PTAP TSG101 blk	MmCpn inh	D3 antag	Rango-impB inh	DRD3 agonist
Cc1ccc(CNC(=O)CC2Oc3ccccc3NC2=O)cc1 (stereo not given)	nt	nt	nt	nt	nt	i
Cc1cc2nc3c(nc2cc1C)C1(C(=O)O)CCC3(C)C1(C)C (stereo not given)	i	i	i	i	i	i
O=C(Nc1cccc(Cl)c1)OCCN1CCN(Cc2ccccc2)CCC1=O	i	i	i	i	i	33.6
COc1cc(SSc2cc(OC)cc([N+](=O)[O-])c2N)c(N)c([N+](=O)[O-])c1	i	i	i	-77.0	i	i
CCCCS/C(=C(/C#N)C(N)=O)c1cc2c([nH]1)CCCC2	?	i	i	-74.2	?	i
N#C/C(=C/c1ccc(N2CCCCCC2)o1)c1cccc(F)c1	?	?	i	-60.7	?	i
CCOc1ccc2nc(NC(=O)CS(=O)(=O)c3ccc(Cl)cc3)sc2c1	nt	nt	nt	nt	nt	i
Cc1cccc(NC(=O)C2CCN(S(=O)(=O)c3ccc4c(c3)CCCN4C(=O)C3CCC3)CC2)c1	nt	nt	nt	nt	nt	i
CCOc1cc(C2C(C(=O)c3ccccc3)=C(C(=O)OC)Nc3nnnn32)ccc1O (stereo not given)	i	i	i	-55	i	i
COc1cc(OC)c(OC)cc1CN1CCN(c2ccccc2OC)CC1	i	nt	i	-66	i	i
COC(=O)c1cc2c(C)c(C)c3ccccn3c-2c1C(=O)OC	?	?	i	-51.6	?	i
COC(=O)[C@@H](NC(=O)NC1CCN(Cc2ccccc2)CC1)C(C)C	i	i	i	-53	i	i
CCCCCCCCOc1ccccc1C(=O)Nc1ccc(C(=O)OCC[N+](C)(CC)CC)cc1	nt	nt	nt	nt	nt	i
Cc1nn(C)c2c1c(-c1ccccc1)cc(=O)n2Cc1ccccc1F	nt	nt	nt	nt	nt	i
COc1ccsc1C(=O)N1CCN(Cc2ccc3c(c2)OCO3)CC1	i	i	i	-63.4	?	i
Cc1ccc(C(c2nnnn2C(C)(C)C)N2CCN(C3CCCC3)CC2)cc1 (stereo not given)	i	i	i	-91.9	i	i
Cc1ccc(C2=NS(=O)(=O)N(C)C(C(=O)Nc3ccc4c(c3)OCO4)=C2)cc1	i	i	i	i	i	i
COc1cc(O)ccc1/C=N/NC(=O)c1ccc([N+](=O)[O-])cc1	i	i	i	i	i	i
CC(C)[C@H](NC(=O)NC1CCN(Cc2ccccc2)CC1)C(=O)O	i	i	i	i	i	i
COc1ccccc1N1CCN(Cc2cc3c(cc2Br)OCCO3)CC1	i	i	i	-76	i	i
CCc1ccc(NC(=O)CN2C(=O)C(c3ccc(Cl)cc3)=NC23CCCCC3)cc1	nt	nt	nt	nt	nt	i
Cn1c(C(=O)NCCCN2CCc3ccccc3C2)cc2c(=O)n(C)c3ccccc3c21	?	?	i	-70	?	i
Cc1ccc2c(c1)-c1c(ssc1=S)C(C)(C)N2C(=O)c1ccco1	i	i	i	-62	i	i
COc1ccc(OC2C(=O)N(Cc3ccc(F)cc3)C2c2ccc(OC)c(OC)c2)cc1 (stereo not given)	i	i	i	i	i	i
CC(C)C[C@H]1CN([C@@H](Cc2ccc(O)cc2)CN2CCC[C@@H]2CN2C(=S)NC[C@@H]2Cc2ccccc2)C(=S)N1CC1CCCCCC1	nt	nt	nt	i	nt	i
SMILES	Rango dissoc inh	PTAP TSG101 blk	MmCpn inh	D3 antag	Rango-impB inh	DRD3 agonist
CN(CC(=O)N1CCOCC1)Cc1c(Cl)cccc1NC(=O)c1ccccc1	nt	nt	nt	nt	nt	i
CC(C)=CCC[C@@](C)(O)[C@H]1CC=C(C)CC1	nt	nt	nt	nt	nt	i
Cc1ccc(CN2CCN(Cc3ccccc3)C(CCO)C2)s1 (stereo not given)	?	i	i	-53	i	i
CCC(=O)N1Cc2cc(C(=O)Nc3nccs3)nc(-c3cccc(-c4ccccc4OC)c3)c2[C@H]1CCO	nt	nt	nt	i	nt	61
COc1cc(C2=Nc3ccc(Br)cc3C(c3ccccc3)N2CC(=O)NN)cc(OC)c1OC (stereo not given)	i	i	i	-50.5	i	i
Cc1c(C(=O)Nc2ccncc2)oc2ccccc12	i	i	i	i	i	51.6
Cc1cccc(C)c1NC(=O)C1CCCN(CCCc2ccccc2)C1 (stereo not given)	i	i	i	i	i	i
CCCCNCC(O)(c1ccc(Cl)cc1)c1ccc(Cl)cc1	?	i	i	-87.2	i	i
Cc1ccc(S(=O)(=O)N2CCN(CCOc3cccc(C)c3)CC2)cc1	i	i	i	-55.0	i	i
CC(=O)c1ccc(-c2cccc(-c3cc(=O)oc4ccc(C(C)(C)C)cc34)c2)cc1	i	i	i	i	i	39
O=[N+]([O-])c1ccc(O)c(C2=NNC(c3ccccc3F)C2)c1 (stereo not given)	i	i	i	-121	i	i
O=C(/C=C/c1ccc(Cl)cc1Cl)n1cccn1	i	i	i	-59	i	i
COC(=O)c1cc(Cl)c(NC(=O)c2cc(OC)c(OC)c(OC)c2)cc1OC	i	i	i	i	i	41
CCC(C)(C)NC(=O)C(c1ccc(C)cc1)N(CC1CCCO1)C(=O)CCC(=O)Nc1ccccn1 (stereo not given)	i	i	i	i	i	i
COc1cccc(CNC(=O)CN2N=C(c3ccc(C)cc3)CCC2=O)c1	nt	nt	nt	nt	nt	32.9
O=C(COC(=O)c1cccc(S(=O)(=O)N2CCc3ccccc32)c1)Nc1ncc(Cl)cc1Cl	i	i	i	i	i	i
Cc1cccc(C)c1-n1nnnc1C(c1ccnc2ccccc12)N1CCN(C/C=C/c2ccccc2)CC1 (stereo not given)	nt	nt	nt	-116	nt	i
O=C(/C=C/c1ccccc1)NC1CC2CCCC(C1)N2Cc1ccccc1 (stereo not given)	nt	nt	i	nt	nt	nt
O=C(c1ccccc1)N1CCN(C(=O)c2cccnc2)CC1	i	i	i	i	i	i
O=[N+]([O-])c1ccccc1S(=O)(=O)N1CCN(C2CCN(Cc3ccccc3)CC2)CC1	i	i	i	-76	i	i
